Bioassay records deposited in PubChem by Sanford-Burnham Center for Chemical Genomics.
beta cell repl = induces beta-cell replication in MIN6 cells; proliferation, % at 10 µM; AID 2380; hit rate 0.29% among 330,000; MIN6 cells proliferation, ATPlite luminescence, 48 h; cells starved in 0.2% serum; 100% = growth in 10% serum;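 active = compounds whose signal lies at least 3.5 SD above the mean of all wells on their plate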;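 note: 0% = DMSO-treated cells in low-serum medium and 100% = 10% serum control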
NR3A LBD binder = modulates the human NR3A ligand-binding domain; AID 1259313; NR3A LBD differential scanning fluorimetry, Tm shift; 0% = protein alone, 100% = glycine-bound protein; hit rate 2.5% among 340,000; Tm shift relative to glycine control, % at 25 µM;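 active = melting temperature shift of at least 10% of the positive control shift, at one fixed dose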
pCIP destab = p/CIP protein destabilization; Q05BA5; F442A p/CIP-EGFP cells, EGFP fluorescence, 16 h; decrease of EGFP signal, % at 10 µM; hit rate 0.01% among 290,000; AID 1984;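 active = EGFP signal decrease of at least 30% at 10 µM or well 3 SD below plate mean, unless failing retest; inactive = the rest, including hits failing retest or dose response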
Target sequence (Q05BA5 1-1403): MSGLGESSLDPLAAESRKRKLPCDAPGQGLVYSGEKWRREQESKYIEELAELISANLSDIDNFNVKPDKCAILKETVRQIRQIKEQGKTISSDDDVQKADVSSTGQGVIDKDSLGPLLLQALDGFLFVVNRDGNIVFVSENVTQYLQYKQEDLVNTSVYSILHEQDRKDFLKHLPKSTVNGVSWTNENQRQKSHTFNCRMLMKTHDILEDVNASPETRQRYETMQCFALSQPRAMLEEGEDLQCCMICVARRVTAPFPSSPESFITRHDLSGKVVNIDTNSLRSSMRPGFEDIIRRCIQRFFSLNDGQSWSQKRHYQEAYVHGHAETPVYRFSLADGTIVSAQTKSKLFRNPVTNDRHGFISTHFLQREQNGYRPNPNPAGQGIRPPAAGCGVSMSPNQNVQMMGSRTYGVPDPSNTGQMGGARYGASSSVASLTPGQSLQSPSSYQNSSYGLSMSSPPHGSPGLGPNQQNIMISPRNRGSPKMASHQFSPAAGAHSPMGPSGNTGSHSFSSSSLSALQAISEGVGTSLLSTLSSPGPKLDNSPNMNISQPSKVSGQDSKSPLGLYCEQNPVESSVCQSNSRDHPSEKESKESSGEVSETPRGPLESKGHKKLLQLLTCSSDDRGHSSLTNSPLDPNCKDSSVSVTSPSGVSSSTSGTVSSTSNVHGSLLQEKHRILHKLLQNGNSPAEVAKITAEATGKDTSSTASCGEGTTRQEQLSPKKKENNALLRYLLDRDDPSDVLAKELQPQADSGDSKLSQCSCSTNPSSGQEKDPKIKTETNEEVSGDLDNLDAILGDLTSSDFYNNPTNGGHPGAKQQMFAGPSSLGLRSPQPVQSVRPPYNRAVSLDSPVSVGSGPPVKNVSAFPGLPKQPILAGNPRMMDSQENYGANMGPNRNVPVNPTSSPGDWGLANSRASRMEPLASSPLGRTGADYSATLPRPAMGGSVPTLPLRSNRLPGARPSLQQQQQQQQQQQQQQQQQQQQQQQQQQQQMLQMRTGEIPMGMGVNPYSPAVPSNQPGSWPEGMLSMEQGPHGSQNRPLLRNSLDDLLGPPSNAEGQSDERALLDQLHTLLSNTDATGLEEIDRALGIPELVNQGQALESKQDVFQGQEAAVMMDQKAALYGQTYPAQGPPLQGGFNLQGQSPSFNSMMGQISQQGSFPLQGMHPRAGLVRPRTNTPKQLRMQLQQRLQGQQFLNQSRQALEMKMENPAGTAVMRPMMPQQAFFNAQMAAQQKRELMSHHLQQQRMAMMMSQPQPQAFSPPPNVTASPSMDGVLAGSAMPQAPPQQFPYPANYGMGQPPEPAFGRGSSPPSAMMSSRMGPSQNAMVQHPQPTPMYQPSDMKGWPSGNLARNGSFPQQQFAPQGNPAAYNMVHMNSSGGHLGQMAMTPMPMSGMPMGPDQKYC
MPTP inh = blocks calcium-induced mitochondrial swelling. isolated mouse mitochondria, Ca2+ swelling absorbance, 30 min. inhibition, % at 10 µM. hit rate 1.4% among 360,000. AID 602449;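 active = inhibition of 50% or more, scaled per plate between neutral and stimulator controls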;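 note: 0% = DMSO wells given calcium and 100% = 1 mM EGTA wells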
FAS-TE inh = blocks the thioesterase domain of human fatty acid synthase. P49327. recombinant FAS-TE, OMFH fluorogenic substrate, fluorescence endpoint. inhibition, % at 15 µM. hit rate 0.67% among 360,000. AID 602261;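 active = compounds whose normalised, plate-corrected inhibition of enzyme fluorescence in the single-dose primary screen is 50% or more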;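 note: 0% = DMSO with enzyme and 100% = substrate without enzyme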
MPTP counter = membrane potential counter-screen of mitochondrial pore inhibitors | hit rate 78% among 5,000 | inhibition, % at 10 µM | AID 624504 | isolated mitochondria, Rhodamine 123 fluorescence | shares compounds with MPTP inh; in the data active = inhibition above about 22%;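 note: 0% = DMSO vehicle and 100% = positive control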
* marks the source's active call; other numbers are inactive results. An excerpt weighted towards active compounds, which were near 4.1% of everything screened.

What do the screens show for `Cc1cc(C(=O)Nn2c(C3CCCCC3)nc3ccccc3c2=O)ccc1[N+](=O)[O-]`?
beta cell repl: -3.1; NR3A LBD binder: 3.3; pCIP destab: -6.4; MPTP inh: 53.2*; FAS-TE inh: 26.5; MPTP counter: 77.0*

Results for Cc1cccc2[nH]c3c(N4CC=C(c5ccc(F)cc5)CC4)ncnc3c12 ?
beta cell repl: -3.9; NR3A LBD binder: -3.5; pCIP destab: -9.6; MPTP inh: 66.5*; FAS-TE inh: 20.7; MPTP counter: 62.3*

What do the screens show for `O=C(NCCc1cn2ccccc2n1)c1cc(COc2ccc3ncccc3c2)on1`?
beta cell repl: -6.6; NR3A LBD binder: -1.2; pCIP destab: -27.3; MPTP inh: 101.5*; FAS-TE inh: -3.2; MPTP counter: 92.4*

Results for CC(C(=O)OCC(=O)N1CCCCC1)N1C(=O)c2ccccc2C1=O (stereo not given) ?
beta cell repl: -3.4; NR3A LBD binder: -0.3; MPTP inh: -0.6; FAS-TE inh: -6.7

Results for O=C(c1ccccc1)N1CCC(c2nc(-c3ccc(S(=O)(=O)NCC4CCCO4)cc3)no2)CC1 (stereo not given) ?
beta cell repl: -3.1; NR3A LBD binder: -1.1; pCIP destab: 4.1; MPTP inh: 52.7*; FAS-TE inh: -5.0; MPTP counter: 61.5*

What do the screens show for `COC(=O)c1ccc(Cn2c(C)c(C(=O)NCc3ccc(Cl)c(Cl)c3)sc2=O)o1`?
MPTP inh: -2.1; FAS-TE inh: 27.5

How did O=C(NCc1ccc(F)cc1)c1cc(C2CCCCN2S(=O)(=O)c2cccs2)on1 (stereo not given) do in these assays?
MPTP inh: 1.0; FAS-TE inh: 12.7

What do the screens show for `Oc1c(Cl)cc(Cl)cc1CNc1ccc(Br)cn1`?
beta cell repl: -6.6; NR3A LBD binder: 8.3; pCIP destab: 3.5; MPTP inh: 72.2*; FAS-TE inh: 27.8; MPTP counter: 83.2*

How did FC(F)(F)c1cccc(NC(=S)Nc2ccc(Cl)cc2Cl)c1 do in these assays?
beta cell repl: -7.8; NR3A LBD binder: 6.9; pCIP destab: 0.0; MPTP inh: 98.3*; FAS-TE inh: 32.2; MPTP counter: 108.6*

How did O=C(Cc1csc(NC(=O)Nc2ccc(Cl)cc2)n1)NC1CCCC1 do in these assays?
beta cell repl: -4.2; NR3A LBD binder: 13.4*; MPTP inh: 94.3*; FAS-TE inh: -2.9; MPTP counter: 80.5*

Results for Fc1cccc(NC(=S)NCc2ccccc2Cl)c1 ?
beta cell repl: -3.1; NR3A LBD binder: -7.9; pCIP destab: -12.9; MPTP inh: 85.9*; FAS-TE inh: 14.9; MPTP counter: 96.9*

How did C/C(CC(=O)Nc1ccc2c(c1)OCCO2)=N\NC(=O)Cc1ccc(Cl)cc1 do in these assays?
beta cell repl: -4.3; NR3A LBD binder: -1.5; pCIP destab: -13.5; MPTP inh: -3.6; FAS-TE inh: 3.1

Results for O=c1[nH]c(=O)n(-c2ccc(F)cc2)c2c1C(C(F)(F)F)(C(F)(F)F)N=C(c1ccc(F)cc1)N2 ?
beta cell repl: 0.0; NR3A LBD binder: 5.1; pCIP destab: 8.8; MPTP inh: 99.7*; FAS-TE inh: -6.8; MPTP counter: 84.8*

What do the screens show for `Cc1ccc(C(=O)Nc2cccc(S(=O)(=O)N3CCCCC3)c2)cc1S(=O)(=O)N1CCOCC1`?
NR3A LBD binder: -1.4; MPTP inh: 1.5; FAS-TE inh: 32.6

What do the screens show for `CCc1ccc(/C=C\C(=O)N2CCCC2)cc1`?
beta cell repl: -4.4; NR3A LBD binder: 0.2; MPTP inh: 1.5; FAS-TE inh: -5.1

How did CCOC(=O)[C@]12CCCC=C1N(CCC1=CCCCC1)C(=O)[C@H](CC(=O)NCc1cccc3ccccc13)C2 do in these assays?
MPTP inh: 2.5

How did Fc1ccc2[nH]c3c(N4CCN(c5ccccc5)CC4)ncnc3c2c1 do in these assays?
beta cell repl: -5.4; NR3A LBD binder: 6.4; pCIP destab: -34.0; MPTP inh: 97.6*; FAS-TE inh: 12.1; MPTP counter: 111.5*

What do the screens show for `Cc1cc(F)ccc1-c1cc(C(=O)NCc2ccco2)[nH]n1`?
MPTP inh: -0.4; FAS-TE inh: -3.6

How did O=C1CSC(=S)N1/N=C/c1cc(Br)c(O)c(Br)c1 do in these assays?
NR3A LBD binder: 1.8; pCIP destab: -20.7; MPTP inh: 83.2*; FAS-TE inh: -36.9; MPTP counter: 66.1*

How did COc1ccc(OC)c(-c2csc(NC(=O)CSc3ccc([N+](=O)[O-])cc3)n2)c1 do in these assays?
beta cell repl: -5.5; NR3A LBD binder: 12.4*; pCIP destab: 1.5; MPTP inh: 55.6*; FAS-TE inh: 38.5; MPTP counter: 63.5*

Results for O=c1cc(CN2CCN(c3ccc(Cl)c(Cl)c3)CC2)c2c(ccc3ccccc32)o1 ?
MPTP inh: 1.5; FAS-TE inh: 25.7

Results for CC(C)Cc1nc2n[nH]c(N)c2c2c1CCCC2 ?
beta cell repl: 1.7; NR3A LBD binder: 1.5; pCIP destab: -12.7; MPTP inh: -13.9; FAS-TE inh: -3.9

How did CC(C)(C)c1ccc(NC(=O)C2=CN3CCS(=O)(=O)N=C3C=C2)cc1 do in these assays?
beta cell repl: 2.4; NR3A LBD binder: -0.1; MPTP inh: 1.3; FAS-TE inh: -8.6

Results for O=C(NNC(=S)Nc1cccc(C(F)(F)F)c1)c1cccc(Cl)c1 ?
beta cell repl: 0.0; NR3A LBD binder: 25.2*; pCIP destab: -20.8; MPTP inh: 93.5*; FAS-TE inh: 17.3; MPTP counter: 86.1*

What do the screens show for `Nc1ncnc2c1ncn2[C@@H]1O[C@H](C(=O)NS(=O)(=O)c2cccs2)[C@@H](O)[C@H]1O`?
MPTP inh: 0.2; FAS-TE inh: -7.9

How did CC(C)c1ccc(NC(=O)CSc2ncccc2C(=O)Oc2cccc([N+](=O)[O-])c2)cc1 do in these assays?
beta cell repl: -4.1; NR3A LBD binder: -8.6; pCIP destab: -0.5; MPTP inh: 2.9; FAS-TE inh: 3.4

How did CCOC(=O)[C@]12CCCC=C1N(Cc1cccc3ccccc13)C(=O)[C@H](CC(=O)NCc1ccccc1)C2 do in these assays?
MPTP inh: 0.4; FAS-TE inh: 14.4

How did Oc1ccccc1-c1nc(NCc2cccnc2)c2ccccc2n1 do in these assays?
beta cell repl: -3.2; NR3A LBD binder: 2.4; pCIP destab: 1.3; MPTP inh: 0.9; FAS-TE inh: 9.7

Results for Cc1ccc(C)c2c1[nH]c1ccc([N+](=O)[O-])cc12 ?
beta cell repl: -3.1; NR3A LBD binder: 35.3*; pCIP destab: 5.8; MPTP inh: 81.4*; FAS-TE inh: 19.5; MPTP counter: 82.1*
